The results in this text go back to PubChem BioAssay (NCI).

Structures are written as SMILES. The panel holds about 83,000 compounds, 20% with a hit somewhere; the sample as a whole holds those more often.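 Compound tested at a single concentration for 48 hours in 96-well plates; a percent growth value below 10 was scored as active.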 A number with no mark means an inactive call. Activity calls are given as the source filed them.

Among the test systems are NCI-H23 lung; NCI-H226 lung; NCI-H322M lung; NCI-H460 lung; HOP-92 NSCLC; NCI-H522 lung; A549/ATCC NSCLC; 786-0 renal; COLO 205 colon; DU-145 prostate; K-562 leukemia; MALME-3M melanoma; MDA-MB-231 breast; RXF 393 renal; SF-268 CNS; SF-295 CNS; SF-539 CNS; UACC-257 melanoma; M14 melanoma.
Common to all, as to assay: NCI-60 one-dose screen, 48 h (100 = growth as untreated, 0 = no growth, -100 = all killed)
Common to all, as to conditions: 10 µM unless noted

Regarding `C(=C\c1n(Cc2ccc3ccccc3c2)c(-c2ccccc2)c(-c2ccccc2)[n+]1Cc1ccc2ccccc2c1)/c1ccccc1`, the growth with NCI-H23 lung was -80.2% (active); in the assay with NCI-H226 lung, -74.9% (active); with NCI-H322M lung it was -5.86% (active); in the assay with NCI-H460 lung, -84.1% (active); in the assay with HOP-92 NSCLC, -81.8% (active); in the assay on NCI-H522 lung, -62.3% (active). In addition, the growth in the assay on A549/ATCC NSCLC was -62.4% (active); in the assay with 786-0 renal, -78.2% (active); with COLO 205 colon it was -70.5% (active); in the assay on DU-145 prostate, -97% (active); in the assay on K-562 leukemia, -22.3% (active); in the assay on MALME-3M melanoma it was -86.9% (active). Besides, the growth was -95% (active) with MDA-MB-231 breast; -93.5% (active) with RXF 393 renal; -68.5% (active) in the assay on SF-268 CNS; -95.9% (active) in the assay with SF-295 CNS; -91.9% (active) in the assay with SF-539 CNS; -69.2% (active) in the assay with UACC-257 melanoma. Further, in the assay on M14 melanoma, the growth was -72.2% (active).

On to `COc1ccc(-c2nc(SCC(C)C)nc(N/N=C(/C)c3ccc(OC)c(OC)c3)c2C#N)cc1`, for which the growth was 89.7% with NCI-H23 lung; 94.1% with NCI-H226 lung; 79.7% with NCI-H322M lung; 65.9% in the assay with NCI-H460 lung; 38.4% with HOP-92 NSCLC; 80.8% in the assay on NCI-H522 lung. Besides, the growth in the assay with A549/ATCC NSCLC is 99.8%; in the assay with 786-0 renal, 96.9%; in the assay on COLO 205 colon it was 110%; with DU-145 prostate, 87.7%; with K-562 leukemia, 69.5%; in the assay on MALME-3M melanoma, 88.9%. Also, the growth with MDA-MB-231 breast was 74.5%; with SF-268 CNS it was 79.1%; in the assay with SF-295 CNS, 92.8%; with SF-539 CNS it was 80.9%; in the assay with UACC-257 melanoma, 105%.

As to `Cc1ccccc1-c1cc(Cc2ccc(F)cc2)c(=O)[nH]n1`, the growth is 98.3% in the assay on NCI-H23 lung; 105% with NCI-H226 lung; 94.3% with NCI-H322M lung; 107% in the assay with NCI-H460 lung; 99.8% with HOP-92 NSCLC; 95.1% in the assay with NCI-H522 lung. Further, the growth in the assay on A549/ATCC NSCLC is 33.4%; in the assay on 786-0 renal, 111%; in the assay with COLO 205 colon, 108%; in the assay with DU-145 prostate, 130%; with K-562 leukemia, 84.8%; with MALME-3M melanoma, 88%. Further, the growth was 109% with MDA-MB-231 breast; 94.6% in the assay with SF-268 CNS; 123% in the assay on SF-295 CNS; 94.2% with SF-539 CNS; 137% in the assay with UACC-257 melanoma; 118% with M14 melanoma.

`COc1ccccc1/C=C1\Oc2cc(OCCCN3CCCC3)ccc2C1=O`: the growth with NCI-H23 lung is 83%; in the assay with NCI-H226 lung, 98.7%; with NCI-H322M lung it was 96.5%; with NCI-H460 lung, 95.9%; in the assay on HOP-92 NSCLC, 63.1%; in the assay on NCI-H522 lung, 104%. The growth is 99.9% in the assay with A549/ATCC NSCLC; 94% with 786-0 renal; 96.4% in the assay with COLO 205 colon; 98% in the assay with DU-145 prostate; 4.95% (active) in the assay with K-562 leukemia; 96.5% in the assay on MALME-3M melanoma. Further, the growth with MDA-MB-231 breast was 86.5%; in the assay on SF-268 CNS, 90.3%; with SF-295 CNS, 99.2%; with SF-539 CNS it was 76.4%; with UACC-257 melanoma, 109%; in the assay on M14 melanoma, 100%.

As to `CC1(C)NCCC[C@]2(C)[C@H]3CC=C4[C@@H]5C[C@@](C)(CO)CC[C@]5(C)CC[C@@]4(C)[C@]3(C)CC[C@@H]12`, the growth is 81.3% with NCI-H23 lung; 83.9% in the assay with NCI-H226 lung; 81.7% with NCI-H322M lung; 4.29% (active) with NCI-H460 lung; 38.3% in the assay with HOP-92 NSCLC; 73.8% in the assay with NCI-H522 lung. The growth with A549/ATCC NSCLC was 51%; with 786-0 renal, 55.5%; in the assay on COLO 205 colon, -4.98% (active); with DU-145 prostate, 75.6%; in the assay with K-562 leukemia it was 9.28% (active); in the assay with MALME-3M melanoma, 57%. Besides, the growth in the assay on MDA-MB-231 breast is 58%; in the assay with RXF 393 renal, 57.8%; with SF-268 CNS it was 67.1%; with SF-295 CNS, 64.1%; in the assay on SF-539 CNS, 64.6%; with UACC-257 melanoma, 55.1%. Besides, the growth in the assay with M14 melanoma is 33.6%.

Turning to `O=S(=O)(c1ccccc1)N1CCCc2ccccc21`, the growth with NCI-H23 lung is 102%; with NCI-H226 lung, 104%; in the assay on NCI-H322M lung it was 99%; in the assay on NCI-H460 lung, 107%; with HOP-92 NSCLC, 88.5%; in the assay on NCI-H522 lung, 82.2%. Besides, the growth is 91.4% in the assay with A549/ATCC NSCLC; 102% with 786-0 renal; 112% in the assay with COLO 205 colon; 112% in the assay on DU-145 prostate; 97% in the assay on K-562 leukemia; 93.6% with MALME-3M melanoma. Further, the growth was 98.8% in the assay on MDA-MB-231 breast; 95.5% in the assay on SF-268 CNS; 98.5% in the assay with SF-295 CNS; 102% in the assay with SF-539 CNS; 96.3% with UACC-257 melanoma; 102% with M14 melanoma.

On to `COc1cc(/C=C/C(=O)c2c(C)oc3nc[nH]c(=O)c23)ccc1O`, for which the growth in the assay on NCI-H23 lung was 98.7%; in the assay with NCI-H226 lung it was 102%; with NCI-H322M lung, 98.3%; in the assay with NCI-H460 lung it was 103%; with HOP-92 NSCLC, 116%; in the assay on NCI-H522 lung, 101%. The growth was 101% in the assay with A549/ATCC NSCLC; 102% in the assay on 786-0 renal; 102% in the assay on COLO 205 colon; 116% in the assay on DU-145 prostate; 111% in the assay with K-562 leukemia; 103% in the assay with MALME-3M melanoma. In addition, the growth in the assay on MDA-MB-231 breast was 106%; in the assay with SF-268 CNS it was 99.6%; in the assay on SF-295 CNS it was 99.3%; in the assay on SF-539 CNS, 97.5%; in the assay on UACC-257 melanoma, 96.6%; in the assay on M14 melanoma, 99.6%.

With `COc1cc2nc(-c3ccc(C(F)(F)F)cc3)cc(OCCN3CCC(O)CC3)c2cc1OC`, the growth was 88.9% in the assay on NCI-H23 lung; 56.3% in the assay on NCI-H226 lung; 68.8% with NCI-H322M lung; 44.5% in the assay on NCI-H460 lung; 71.2% in the assay with HOP-92 NSCLC; 79.6% with NCI-H522 lung. Also, the growth in the assay on A549/ATCC NSCLC was 79.2%; in the assay with 786-0 renal, 78.7%; in the assay with COLO 205 colon it was 35.7%; in the assay on DU-145 prostate it was 58.8%; with K-562 leukemia it was 61.3%; in the assay with MALME-3M melanoma, 83.6%. The growth in the assay with MDA-MB-231 breast was 49.1%; with RXF 393 renal, 61.2%; in the assay on SF-268 CNS, 70%; in the assay on SF-295 CNS it was 80.4%; with SF-539 CNS, 76.8%; with UACC-257 melanoma it was 92.3%. In the assay on M14 melanoma, the growth was 25.2%.

Consider `CN1CCCC1=Nc1ccccc1`, for which the growth is 93.7% with NCI-H23 lung; 104% with NCI-H226 lung; 99.2% with NCI-H322M lung; 111% in the assay on NCI-H460 lung; 89% in the assay with HOP-92 NSCLC; 83.2% in the assay on NCI-H522 lung. Besides, the growth in the assay with A549/ATCC NSCLC is 97.9%; in the assay with 786-0 renal it was 115%; with COLO 205 colon, 110%; in the assay on DU-145 prostate, 116%; in the assay with K-562 leukemia, 100%; in the assay with MALME-3M melanoma it was 104%. Further, the growth in the assay with MDA-MB-231 breast is 109%; in the assay with RXF 393 renal, 103%; in the assay on SF-268 CNS, 124%; in the assay on SF-295 CNS, 96.7%; in the assay with SF-539 CNS, 113%; in the assay with UACC-257 melanoma it was 101%. Moreover, the growth in the assay on M14 melanoma was 117%.
